Hit rate of the full screen: of about 320,000 compounds, about 2,800 (0.88%) were called active.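 Rule for the calls: active = inhibition above the mean inhibition of all tested compounds plus 3 SD, computed separately for each screening campaign (cut at about 15% in these data); inactive = the rest.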 Many of the other results were omitted from the sample, so actives are more common in it than they were.
What follows are compounds tested against Serine/threonine-protein phosphatase PP1-alpha catalytic subunit (Homo sapiens) (UniProt P62136) (assay: PP1-alpha phosphatase inhibitors, primary screen, counter-screen for PP5 inhibitor project, biochemical, fluorescence, OMFP substrate, single point (AID 2235)). Conditions: purified PP1alpha, at 6.7 µM, hits give high values.
Serine/threonine-protein phosphatase PP1-alpha catalytic subunit (Homo sapiens), sequence (P62136 whole entry, looked up): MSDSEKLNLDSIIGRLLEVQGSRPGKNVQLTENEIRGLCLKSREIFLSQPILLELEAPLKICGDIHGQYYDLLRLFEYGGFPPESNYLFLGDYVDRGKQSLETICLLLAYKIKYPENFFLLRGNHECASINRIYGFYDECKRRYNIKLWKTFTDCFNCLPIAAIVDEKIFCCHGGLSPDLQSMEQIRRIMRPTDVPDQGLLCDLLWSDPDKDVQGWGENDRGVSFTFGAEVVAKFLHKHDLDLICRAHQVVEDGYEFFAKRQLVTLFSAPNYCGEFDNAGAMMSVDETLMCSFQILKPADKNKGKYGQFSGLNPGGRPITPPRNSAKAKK
`COc1ccc(/C=N/NC(=O)c2ccc3c(c2)OCCO3)c(OC)c1` was tested, and the inhibition was -5.02% (inactive).
In the case of `CCCCn1c(N)c(N(CCOC)C(=O)c2cccc(OCc3ccccc3)c2)c(=O)[nH]c1=O`, the inhibition is reported as -1.96% (inactive).
With `CCCCN(CCCC)CCC(O)c1cc2c(Cl)cc(Cl)cc2c2cc(C(F)(F)F)ccc12` (configuration not stated) the inhibition was 17% (active).
For `CC(C)(C)c1nnc(NC(=O)C2c3ccccc3Oc3ccccc32)s1`, the inhibition was 1.1% (inactive).
For `C[N+](C)(C)CCOP(=O)([O-])OC[C@H](O)CO`, the inhibition was -5.96% (inactive).
In the case of `CN(C(=O)CSc1nnc(-c2n[nH]c3ccccc23)o1)c1ccccc1`, the inhibition is reported as -3.45% (inactive).
With `Oc1ccccc1C1=NN(c2ccccc2)C(c2ccccc2)C1` (configuration not stated) the inhibition was 0.4% (inactive).
`COc1ccc(CCNC(=O)C2CC3Cn4c(nc5cc(C)c(C)cc54)C3N2C)cc1` (configuration not stated) was tested, and the inhibition was -2.39% (inactive).
`Cc1noc(/C=C/c2ccco2)c1S(=O)(=O)N1CCC(C(=O)N2CCc3ccccc32)CC1` was tested, and the inhibition was 15.4% (active).
In the case of `Cc1cc(C)nc(-n2ncc3c2CC(c2ccc(C(C)C)cc2)CC3=O)n1` (configuration not stated), the inhibition is reported as 15.3% (active).
With `CCc1ccc(CNC(=O)C2CCN(c3nnc(C)c4c(C)n(-c5ccc(C)cc5)nc34)CC2)cc1` the inhibition was 16.5% (active).
In the case of `O=C(Nc1ccccc1F)c1ccc(S(=O)(=O)N2CCCCCC2)cc1`, the inhibition is reported as 0.94% (inactive).
`Cc1onc(-c2ccccc2Cl)c1C(=O)NCCn1ccc2ccccc21` was tested, and the inhibition was 0.26% (inactive).
For `COc1ccc(-n2nc3c(N4CCC(C(=O)NCc5ccccc5)CC4)nnc(C)c3c2C)cc1`, the inhibition was 4.6% (inactive).
With `CCOc1cc(NC(=S)NCCCOC)c(OCC)cc1NC(=O)c1ccco1` the inhibition was -3.32% (inactive).
With `C=CCNC(=O)CSc1nc2scc(-c3ccco3)c2c(=O)n1CC=C` the inhibition was 3.47% (inactive).
`Cc1nn(-c2ncc(C(F)(F)F)cc2Cl)c(=O)n1-c1ccccc1` was tested, and the inhibition was -0.83% (inactive).
For `Cc1ccc(S(=O)(=O)N2[C@@H](c3ccccc3F)C(C(=O)O)=CC[C@H]2c2ccc(Cl)cc2)cc1`, the inhibition was 4.64% (inactive).
In the case of `O=C1c2cccc(OCC(=O)N3N=C(c4cccs4)CC3c3ccc(F)cc3)c2CCN1Cc1ccccc1` (configuration not stated), the inhibition is reported as 21% (active).
For `CSc1ncccc1C(=O)Nc1ccc2c(c1)OCO2`, the inhibition was -1.92% (inactive).
`CN(C)c1ccc(/C=N/Nc2cc(N3CCOCC3)nc(N3CCOCC3)n2)cc1` was tested, and the inhibition was -2.51% (inactive).
With `CCOc1ccc(/C=C/C(=O)OCC(=O)c2ccccc2OC)cc1OC` the inhibition was 23.7% (active).
In the case of `N=c1c2c(-c3ccccc3)c(-c3ccccc3)n(Cc3ccccc3)c2ncn1CCCO`, the inhibition is reported as 7.81% (inactive).
For `O=C(O)CC(CC(=O)N1CCOCC1)c1ccccc1` (configuration not stated), the inhibition was -2.86% (inactive).
`Cc1cc(-c2csc(N)n2)c(C)n1Cc1ccccc1` was tested, and the inhibition was 14.8% (inactive).
In the case of `CCN(CC)CCC(c1ccc2c(c1)OCO2)c1c(OC)cc(OC)c2c(-c3ccccc3)cc(=O)oc12` (configuration not stated), the inhibition is reported as 1.96% (inactive).
With `CCOC(=O)Cn1c(-c2cccnc2Cl)nc2ccccc21` the inhibition was 2.18% (inactive).
